# Experimental data as given in PubChem BioAssay (NCI).
# About 83,000 compounds went through this panel and 20% of them were active in at least one assay; those are over-represented in the sample as a whole.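 Method: cells in 96-well plates; compound added at one concentration; 48 h incubation; percent growth measured; values under 10 scored active.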 Values without a mark were called inactive. Calls of active or inactive are those of the source.
# Legend:
# Experiment in all cases: NCI-60 one-dose screen, 48 h (100 = growth as untreated, 0 = no growth, -100 = all killed)
# Conditions in all cases: 10 µM unless noted
# RPMI-8226 leukemia = test system: RPMI-8226 leukemia
# OVCAR-8 ovarian = test system: OVCAR-8 ovarian
# OVCAR-5 ovarian = test system: OVCAR-5 ovarian
# SK-OV-3 ovarian = test system: SK-OV-3 ovarian
# OVCAR-3 ovarian = test system: OVCAR-3 ovarian
# HS 578T breast = test system: HS 578T breast
# NCI/ADR-RES ovarian = test system: NCI/ADR-RES ovarian
# OVCAR-4 ovarian = test system: OVCAR-4 ovarian
# IGROV1 ovarian = test system: IGROV1 ovarian
Compound,growth (RPMI-8226 leukemia),growth (OVCAR-8 ovarian),growth (OVCAR-5 ovarian),growth (SK-OV-3 ovarian),growth (OVCAR-3 ovarian),growth (HS 578T breast),growth (NCI/ADR-RES ovarian),growth (OVCAR-4 ovarian),growth (IGROV1 ovarian)
COc1ccc2[nH]c(O)c(C(=Nc3ccc(N(C)C(=O)CN4CCN(C)CC4)cc3)c3ccccc3)c2c1,38.8%,43.9%,49.2%,5.77% (active),75.9%,-16.8% (active),82.2%,–,–
N/C(=N/N=C/c1ccccc1)N/N=C\c1ccccc1,55.3%,–,83.4%,–,12.6%,67.7%,10.7%,87.2%,73%
COc1ccc(N=C(c2ccccc2)C2C(=O)c3ccccc3C2=O)cc1,37.2%,83.3%,104%,108%,82.3%,86.9%,91.9%,–,–
COc1ccc(-c2cc(-c3cc(OC)c(OC)c(OC)c3)c(C#N)c(N3CCOCC3)n2)cc1O,-23.8% (active),–,20.5%,81.2%,27.4%,41.7%,-51.5% (active),89.6%,59.3%
C=CCNc1nc(NN2C(=O)c3cccc4cccc(c34)C2=O)nc(-n2cnc3ccccc32)n1,65.7%,–,77.2%,40.9%,84.5%,35.9%,72%,52.5%,46.7%
Cc1ccc(C(=O)CSc2nc(-c3ccc(Br)cc3)c(C#N)c(=O)[nH]2)cc1,–,88.8%,105%,104%,99.7%,93%,97.5%,85.9%,99.3%
COc1ccc2c(c1)[nH]c(=O)c1c3cccnc3cn21,32%,8.08% (active),–,–,23.8%,49.6%,0.176% (active),–,20.2%
COc1ccc2c(c1)C(=O)/C(=C/c1cccc(OCC(=O)Nc3nc(C)c(C)s3)c1)O2,-63.3% (active),4.69% (active),-77.3% (active),46.1%,-58.9% (active),5.38% (active),-59% (active),–,–
c1ccc(Nc2nc(-c3ccccn3)cs2)nc1,14.6%,14.4%,53%,29.5%,39.7%,42.9%,-0.82% (active),–,9.37% (active)
Cc1ccc(-c2cc(-c3cccnc3)[nH]c(=O)c2C#N)cc1,101%,–,107%,114%,106%,102%,105%,103%,106%
COc1ccc2oc3c(C)c4c(c(C)c3c2c1)C(=O)N(Cc1ccccc1)C4=O,–,91.2%,99.9%,103%,89.3%,85.5%,95.3%,90.7%,94.6%
N=C1CCC(=N)c2c1c(O)c1ccccc1c2O,80.2%,109%,124%,84.7%,–,82.8%,119%,–,80.1%
COc1nc(N(C)O)nc(N(C)O)n1,–,27.1%,53.6%,32%,9.27% (active),87.9%,14.9%,33.3%,54.7%
CCCCCCCCCOc1c(OC)cc(C2CC(=O)Nc3c2c(C)nn3-c2nc3ccccc3[nH]2)cc1OC (stereo not given),10.1%,–,-68.7% (active),-62.7% (active),-63.3% (active),-23% (active),-1.8% (active),1.92% (active),-51.1% (active)
COc1cc(/C=N/n2c(CN3CCOCC3)nc3ccccc3c2=O)cc(OC)c1OC,107%,–,97.4%,103%,106%,105%,101%,104%,98.3%
COc1ccc(NC(=O)CSc2nnc(-c3cc(-c4ccc(S(N)(=O)=O)cc4)nc4ccccc34)n2-c2ccccc2)cc1,57.9%,75.4%,92.8%,89.8%,95.1%,75.6%,104%,–,77.9%
Cc1ccc(S(=O)(=O)NCC[C@@H]2C[C@H]2c2cc3ccccc3s2)cc1,83.4%,–,106%,107%,101%,91.5%,96.9%,78.3%,101%
CC1(C)CC(=O)C2=C(C1)N(c1ccc(OC(F)(F)F)cc1)C(N)=C(C#N)C2c1ccc(Cl)cc1 (stereo not given),–,56.2%,91%,62.7%,94.5%,65.5%,87.6%,85%,90.3%
CC(C)(C)CC(C)(C)Nc1c(-c2ccncc2)nc2cnccn12,–,95.6%,93.7%,92.8%,102%,92.2%,99.5%,84%,99.8%
COc1cc(/C=N/Nc2ncc(-c3cc4cc5c(cc4o3)OCO5)s2)cc(OC)c1OC,6.26% (active),30%,98.2%,–,67.2%,89.6%,26.3%,–,66.7%
COc1cc(CCC[P+](c2ccccc2)(c2ccccc2)c2ccccc2)cc2c1OCO2,9.71% (active),29.5%,59.1%,82.4%,19.7%,45.5%,101%,–,28.8%
CCCCCCCCCCCC(c1ccccc1)[N+](C)(C)C (stereo not given),-16.1% (active),–,17.3%,10.3%,18.6%,–,91.7%,9.74% (active),-60.8% (active)
COc1ccc(-c2nc(SCCC(C)C)nc(N/N=C\c3cccc([N+](=O)[O-])c3)c2C#N)cc1,–,39.7%,38.4%,63.4%,-30.4% (active),9.44% (active),56.2%,-13.3% (active),38.8%
COc1ccc(-c2nc(SCCC(C)C)nc(N/N=C\c3cccc(Cl)c3)c2C#N)cc1,–,57.7%,84.3%,84%,38.5%,20.7%,79.2%,-13.4% (active),76.2%
CCN1C(=O)N(CC)C2Nn3c(s/c(=C\c4cccc([N+](=O)[O-])c4)c3=O)=NC21 (stereo not given),64.8%,–,45.4%,51.7%,9.24% (active),41.3%,16.1%,59.6%,53.1%
O=c1[nH]c2ccccc2n1C1CCN(CCOc2ccccc2)CC1,41.5%,–,104%,91.8%,–,54.6%,94.1%,66.7%,–
O=[N+]([O-])c1ccc(N2c3ccncc3Sc3ccncc32)cc1,93.5%,87%,118%,116%,94.2%,104%,106%,–,–
O=C(CSc1nnc(-c2ccc(NC(=O)c3cccnc3)cc2)o1)Nc1cccc(Br)c1,–,88.7%,99.3%,110%,107%,90.6%,93.8%,93.8%,80.5%
Cc1ccc(/C=C2\C(=O)N(C)c3ccc(S(=O)(=O)Nc4ccc(C(C)(C)C)cc4)cc32)s1,–,29.5%,69.4%,76.4%,11.4%,-5.78% (active),62.1%,-1.02% (active),63.9%
